Measured values: PubChem BioAssay (Tox21)
Values joined by “and” are separate entries in the source; they are usually repeats but may differ in a detail not shown here. Equal entries are not always repeated. Records with an inconclusive call do not appear. Active and inactive are the calls of the source. Unless noted, calls follow the shape of the dose curve; as a rule, active = well fitted curve in the direction sought with a large enough effect in the repeat runs; inconclusive = weak or mixed curves; inactive = no such curve, though single readings can be large; an effect the other way counts as inactive or inconclusive.

Tests used:
[1] = qHTS assay to identify small molecule agonists of the hypoxia (HIF-1) signaling pathway - cell viability counter screen (AID 1224844; calls by dose curve; also: nearly all actives have a fitted effect of over 50% in size; also: potency is read from the fitted curve at half-maximal effect)
Method in brief: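 Luminescent ATP content (CellTiter-Glo, 30 min, room temperature) served as the viability measure in HRE-bla ME-180 cells exposed to compounds for 17 hrs in low-serum medium (0.5% dialyzed FBS).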

[2] = qHTS assay to identify small molecule agonists of H2AX (AID 1224845; active = well fitted activation curve with a large enough effect in the signal ratio in the repeat runs, not every such curve was filed as active; the % refers to the signal ratio; also: potency is read from the fitted curve at half-maximal effect)
Method in brief: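 Wild-type CHO-K1 cells, plated overnight, exposed 3hr at 37C to 15 concentrations (0.76% DMSO final). Lysed, then HTRF anti-pH2AX (S139) cryptate and anti-H2AX-d2 antibodies, 24 hr room temperature; 665/620 nm emission read.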

[3] = qHTS assay to identify small molecule agonists of the hypoxia (HIF-1) signaling pathway (AID 1224846; active = well fitted activation curve with a large enough effect in the signal ratio in the repeat runs, not every such curve was filed as active; the % refers to the signal ratio)
Method in brief: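 Measured by blue/green FRET after loading CCF4-AM: beta-lactamase expressed from a hypoxia response element in ME-180 cells. Test agents were delivered in DMSO and left 17 hrs; cells had been plated 5 hrs earlier in low-serum (0.5% dialyzed FBS) medium.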

[4] = qHTS assay to identify small molecule agonists of H2AX - cell viability counter screen (AID 1224847; calls by dose curve; also: nearly all actives have a fitted effect of over 30% in size; also: potency is read from the fitted curve at half-maximal effect)
Method in brief: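 Read-out: CellTiter-Glo luminescence, 30 min RT. Cells: wild-type CHO-K1, 1000/well, 10% FBS, plated overnight at 37C. Treatment: 15 concentrations, 3 hr, 37C, 0.76% DMSO.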

[5] = qHTS RealTime-Glo MT Cell Viability Assay in HepG2 cells - 24 hour (AID 1224867); also: nearly all actives have a fitted effect of over 50% in size; also: potency is read from the fitted curve at half-maximal effect
Method in brief: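 Cells + NanoLuc/prosubstrate dispensed (600 cells/well) → 5 h at 37 C/5% CO2 → compounds in DMSO transferred → 40 h incubation at 37 C, luminescence read at 0, 8, 16, 24, 32, 40 h.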

[6] = A CellTox Green Cytotoxicity Assay to monitor cytotoxicity in HEK293 cells - 0 hour (AID 1224869); also: nearly all actives have a fitted effect of over 50% in size
Method in brief: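 Each value comes from one timepoint of a single continuous run in which HEK293 cells with CellTox Green were exposed to compound for up to 40 h at 37 C, dye fluorescence rising with cell death.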

[7] = qHTS RealTime-Glo MT Cell Viability Assay in HepG2 cells - 40 hour (AID 1224870); also: nearly all actives have a fitted effect of over 50% in size; also: potency is read from the fitted curve at half-maximal effect
Method in brief: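 HepG2 cells (600/well) mixed with RealTime-Glo MT reagent, settled 5 h at 37 C/5% CO2 before compound addition. Nonlytic NanoLuc luminescence from viable-cell prosubstrate reduction read repeatedly during 40 h treatment at 37 C.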

[8] = qHTS RealTime-Glo MT Cell Viability Assay in HEK293 cells - 32 hour (AID 1224868); also: nearly all actives have a fitted effect of over 50% in size; also: potency is read from the fitted curve at half-maximal effect
Method in brief: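 Tox21 10K qHTS, HEK293, 600 cells/well, RealTime-Glo reagent co-dispensed with cells; 5 h preincubation, compound by pintool, 37 C, luminescence at 0–40 h.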

[9] = qHTS assay to identify small molecule antagonists of the estrogen related receptor (ERR) signaling pathway from Tox21 library (AID 1224848); also: nearly all actives have a fitted effect of over 50% in size; also: potency is read from the fitted curve at half-maximal effect
Method in brief: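 Luminescent reporter read-out (ONE-Glo) from NTP's ERR cell line after 18 h treatment at 37 C with DMSO-dissolved Tox21 compounds; cells pre-plated 6 h beforehand at 2,000 per well.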

[10] = qHTS assay to identify small molecule agonists of the estrogen related receptor (ERR) signaling pathway from Tox21 library (AID 1224849; calls by dose curve; also: nearly all actives have a fitted effect of over 15% in size); details: ERR reporter cell line, ONE-Glo luciferase, 18 h; at 92.4 µM (top of the series) unless noted
Method in brief: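 We plated ERR reporter cells, waited 6 h, added compounds in DMSO by pin tool and incubated them 18 h at 37 C. ONE-Glo was then added and luminescence read after 30 min.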
% is scaled to controls: 0 for no effect and ±100 for the full control effect.

CC1=NC(C)OC1C (stereo not given)
inactive: Potency [1] | Potency [2] | Potency [3] | Potency [4] | Potency [5] | Potency [6] | Potency [7]

C/C=C1/C(=O)C[C@H]2[C@@H]3CCC4=CC(=O)CC[C@]4(C)[C@H]3CC[C@]12C
active: Potency [8] 48.8 µM
inactive: Potency [1] | Potency [2] | Potency [3] | Potency [4] | Potency [6] | Potency [7]

CC[C@H]1O[C@]2(CC[C@@H]1C)C[C@@H]1C[C@@H](C/C=C(\C)C[C@@H](C)/C=C/C=C3\CO[C@@H]4[C@H](O)C(C)=C[C@@H](C(=O)O1)[C@]34O)O2
inactive: activity change, positive = activation [10] -67.4% | Potency [6]
active: Potency [1] 21.7 µM | Potency [2] 44.6 µM | Potency [4] 50 µM | Potency [9] 30.4 µM | Potency [5] 43.3 µM | Potency [8] 24.3 µM | Potency [7] 43.3 µM

CN(C)[C@@H]1C(=O)C(C(N)=O)=C(O)[C@@]2(O)C(=O)C3=C(O)c4c(O)ccc(Cl)c4[C@@H](O)[C@H]3C[C@@H]12
inactive: Potency [1] | Potency [2] | Potency [4] | Potency [9] | activity change, positive = activation [10] -10.9% [at 42.5 µM] | Potency [5] | Potency [8] | Potency [6] | Potency [7]

NC(=O)CC[C@@H]1NC(=O)[C@H](Cc2ccccc2)NC(=O)[C@H](Cc2ccc(O)cc2)NC(=O)CCSSC[C@@H](C(=O)N2CCC[C@H]2C(=O)N[C@@H](CCCN=C(N)N)C(=O)NCC(N)=O)NC(=O)[C@H](CC(N)=O)NC1=O
inactive: Potency [1] | Potency [2] | Potency [3] | Potency [4] | Potency [8] | Potency [6] | Potency [7]

O=C(c1ccc(O)cc1O)c1ccc(O)cc1O
inactive: Potency [1] | Potency [2] | Potency [3] | Potency [5] | Potency [8] | Potency [6] | Potency [7]

OCCN1CCN(CC/C=C2/c3ccccc3Sc3ccc(C(F)(F)F)cc32)CC1
inactive: Potency [2] | activity change, positive = activation [10] -67.6% [at 42.5 µM] | Potency [6]
active: Potency [1] 21.3 µM | Potency [4] 55.2 µM | Potency [9] 29.8 µM | Potency [5] 21.3 µM | Potency [8] 19 µM | Potency [7] 15.1 µM

Cn1cc(C(=O)[C@@H]2CCc3nc[nH]c3C2)c2ccccc21
inactive: Potency [1] | Potency [2] | Potency [4] | Potency [9] | Potency [5] | Potency [6] | Potency [7]

Cc1cc(CCN2CCN(c3nsc4ccccc34)CC2)cc2c1NC(=O)CC2(C)C
active: Potency [1] 38.9 µM | Potency [4] 113 µM | Potency [9] 5.45 µM | Potency [8] 7.76 µM
inactive: Potency [2] | Potency [6]

COc1cc(-c2ccc(N=C=O)c(OC)c2)ccc1N=C=O
inactive: Potency [1] | Potency [2] | Potency [4] | Potency [9] | Potency [5] | Potency [8] | Potency [6] | Potency [7]

CCc1cc(Cc2cc(CC)cc(C(C)(C)C)c2O)c(O)c(C(C)(C)C)c1
active: Potency [1] 11 µM | Potency [2] 50.5 µM | Potency [4] 31.8 µM | Potency [9] 30.6 µM | Potency [8] 19.5 µM | Potency [7] 54.9 µM
inactive: activity change, positive = activation [10] -75.4% | Potency [6]

CSc1ccc(C(=O)c2[nH]c(=O)[nH]c2C)cc1
inactive: Potency [1] | Potency [2] | Potency [4] | Potency [9] | Potency [8] | Potency [6] | Potency [7]

Cc1oc(-c2ccccc2)nc1CCC(=O)c1ccc(CC2SC(=O)NC2=O)cc1 (stereo not given)
inactive: Potency [1] | Potency [2] | Potency [4] | activity change, positive = activation [10] -19.2% [at 42.5 µM] | Potency [5] | Potency [8] | Potency [6] | Potency [7]

O=C(NO)C1(NS(=O)(=O)c2ccc(Oc3ccc(F)cc3)cc2)CCOCC1
inactive: Potency [1] | Potency [2] | Potency [4] | activity change, positive = activation [10] -35.1% | Potency [5] | Potency [6] | Potency [7]
active: Potency [9] 27.3 µM

CCCC1O[C@@H]2C[C@H]3[C@@H]4CCC5=CC(=O)C=C[C@]5(C)[C@H]4[C@@H](O)C[C@]3(C)[C@]2(C(=O)CO)O1 (stereo not given in full)
inactive: Potency [2] | Potency [4] | activity change, positive = activation [10] -61.9% and -49.1% | Potency [5] | Potency [6] | Potency [7]
active: Potency [1] 49 µM and 54.9 µM | Potency [9] 27.3 µM and 34.4 µM | Potency [8] 24.6 µM and 43.6 µM

CC(C)(C)CC(C)(C)c1ccc(OCCOCC[N+](C)(C)Cc2ccccc2)cc1
active: Potency [1] 19.5 µM and 9.52 µM | Potency [4] 101 µM and 49.2 µM | Potency [9] 6.85 µM and 5.96 µM | Potency [5] 48.9 µM and 9.52 µM | Potency [8] 12.3 µM and 9.52 µM | Potency [7] 24.5 µM and 9.52 µM
inactive: Potency [2] | Potency [6]

C[n+]1ccn(Cc2ccccc2)c1
inactive: Potency [1] | Potency [2] | Potency [4] | activity change, positive = activation [10] -31.8% | Potency [5] | Potency [7]

CN(C)[C@@H]1C(=O)C(C(N)=O)=C(O)[C@@]2(O)C(=O)C3=C(O)c4c(O)cccc4C[C@H]3C[C@@H]12
inactive: Potency [1] | Potency [2] | Potency [4] | activity change, positive = activation [10] -27.8% [at 42.5 µM] | Potency [5] | Potency [8] | Potency [7]

O=c1[nH]sc2ccccc12
active: Potency [1] 21.9 µM | Potency [4] 101 µM | Potency [9] 43.3 µM | Potency [5] 21.9 µM | Potency [8] 30.9 µM | Potency [7] 21.9 µM
inactive: Potency [2] | activity change, positive = activation [10] -73.9% | Potency [6]

Cc1onc(-c2c(Cl)cccc2Cl)c1C(=O)N[C@@H]1C(=O)N2[C@@H]1SC(C)(C)[C@@H]2C(=O)O
inactive: Potency [1] | Potency [2] | Potency [4] | Potency [9] | activity change, positive = activation [10] -4.23% [at 42.5 µM] | Potency [5] | Potency [8] | Potency [6] | Potency [7]

CCCCCCCCCCCCCCCCCC[N+](C)(C)Cc1ccccc1
active: Potency [1] 24.8 µM | Potency [4] 45.4 µM | Potency [9] 19.5 µM | Potency [5] 49.5 µM | Potency [8] 2.78 µM | Potency [7] 22.1 µM
inactive: Potency [2] | activity change, positive = activation [10] -81%

CC(C)(C)NC(=O)[C@@H]1C[C@@H]2CCCC[C@@H]2CN1C[C@@H](O)[C@H](Cc1ccccc1)NC(=O)[C@H](CC(N)=O)NC(=O)c1ccc2ccccc2n1
active: Potency [1] 55.7 µM | Potency [2] 51.2 µM | Potency [4] 51.2 µM | Potency [9] 19.6 µM | Potency [5] 55.7 µM | Potency [8] 19.7 µM
inactive: Potency [6]
